Compound activity from PubChem BioAssay.
ROS inducer: ROS inducers in U2OS cancer cells, primary screen, cell-based, H2DCF-DA fluorescence | AID 624156, 2012 | ROS induction (% of piperlongumine), % at 10 µM | U2OS ROS induction | 46,000 tested, 2% active; in the data active = ROS induction above about 79%, passing the limit was not always enough;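 also: 0% = DMSO vehicle median and 100% = reference compound median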
The depositor's hits bear a star. This excerpt belongs to a sample that is enriched for hits.

SMILES	ROS inducer
COc1ccc(-c2c(C)nn3c(N4CCC(C)CC4)cc(C)nc23)cc1OC	93*
O=C(Nc1ccc(Cl)cc1Cl)C1CC(=O)n2ncnc2N1 (stereo unspecified)	4
C[C@@H]1CN([C@@H](C)CO)C(=O)CCCn2cc(nn2)CO[C@@H]1CN(C)Cc1ccc(C(F)(F)F)cc1	13
CC(C)NC(=O)N(C)C[C@@H]1Oc2ncc(-c3cc4ccccc4o3)cc2C(=O)N([C@H](C)CO)C[C@@H]1C	-6
C[C@@H]1CN([C@@H](C)CO)C(=O)c2cccc(NC(=O)Nc3ccc4c(c3)OCO4)c2O[C@H]1CN(C)Cc1ccc(C(=O)Nc2ccccc2N)cc1	41
CC12C=CC(=O)C=C1CCC1C2=CCC2(C)C1CC[C@@H]2C(=O)CN1CCN(c2cc(N3CCCC3)nc(N3CCCC3)n2)CC1 (stereo partly specified)	174*
COCCOC(=O)N1C(=O)[C@@]2(c3cc(C#CC4=CCCCC4)ccc31)[C@H](C(=O)NC[C@H](O)c1ccccc1)[C@H]1C(=O)O[C@H](c3ccccc3)[C@H](c3ccccc3)N1[C@@H]2c1ccccc1OCCO	65
COc1cc(/C=C/C(=O)/C=C/c2ccc(N(C)C)cc2)cc(OC)c1OC	56
C=CCN1C(=O)[C@@]2(O[C@@H](CCO)[C@H]([Si](C)(C)c3ccc(OC)cc3)[C@H]2C)c2cc(NC(C)=O)ccc21	106*
COc1cc(/C=C2/C(=N)N3C=CSC3=NC2=O)cc(OC)c1OCCOc1ccc(C)c(C)c1	35
CC1(C)Cc2c(c(N3CCOCC3)nc3sc4c(NCCN5CCOCC5)ncnc4c23)CS1	-5
CN(C)CCCN1C(=O)C(=O)C(C(=O)c2cccs2)C1c1ccc(Cl)c(Cl)c1 (stereo unspecified)	1
Cc1ccc(SCC(=O)Nc2cc(C)on2)cc1	-6
CC(=O)c1cccc(NC(=O)CSc2nc(N3CCCCC3)nc(N3CCCCC3)n2)c1	20
O=S(=O)(NCC1CCN(Cc2cccc(OCCO)c2)CC1)c1ccc(Cl)c(Cl)c1	123*
CC1CC(C)CN(S(=O)(=O)c2ccc(Cl)cc2)C1 (stereo unspecified)	-5
C[C@@H]1CCCCO[C@H](CN(C)Cc2ccc(C(=O)O)cc2)[C@@H](C)CN([C@H](C)CO)C(=O)c2cc(NC(=O)c3ccccc3)ccc2O1	28
CCOc1ccc2nc(C34CC5CC(CC(C5)C3)C4)ccc2c1	50
C[C@@H]1CCCCO[C@@H](CN(C)S(=O)(=O)c2ccc(Cl)cc2)[C@@H](C)CN([C@H](C)CO)C(=O)c2cc(NC(=O)c3ccccc3)ccc2O1	133*
C[C@@H]1CN([C@@H](C)CO)C(=O)Cc2cc(NS(=O)(=O)c3cn(C)cn3)ccc2O[C@@H]1CN(C)S(=O)(=O)c1cccs1	-5
CCOC(=O)c1cnc2c(C(F)(F)F)cccc2c1N1CCN(C)CC1	50
O=C1NCCN1CCN1C(=O)c2ccccc2NC1c1ccccc1 (stereo unspecified)	-12
C[C@@H]1CCCCO[C@@H](CN(C)C(=O)Nc2cccc3ccccc23)[C@@H](C)CN([C@H](C)CO)C(=O)c2cc(NC(=O)C3CCCCC3)ccc2O1	134*
Cc1ccc(S(=O)(=O)Nc2ccc3c(c2)CC(=O)N([C@@H](C)CO)C[C@H](C)[C@H](CN(C)C(=O)Nc2ccc(F)cc2)O3)cc1	-2
CC1CCc2c(sc3ncnc(NCCCOC(C)C)c23)C1 (stereo unspecified)	62
SMILES	ROS inducer
CN(C)C(=O)[C@]1(Cc2ccccc2)N=C(c2ccc(OCCCO)cc2)O[C@@H]1c1ccccc1	51
C=CCN1C(=O)[C@@]2(O[C@@H](CCn3cc(CCO)nn3)[C@H]([Si](C)(C)c3ccc(OC)cc3)[C@H]2C)c2cc(N3C(=O)c4cccc5cccc3c45)ccc21	90*
Cn1c(Cc2nn(C)c(=O)c3ccccc23)nnc1SCC(=O)c1ccc(Cl)cc1Cl	-5
C[C@@H]1CCCCO[C@@H](CN(C)C(=O)C2CCCCC2)[C@@H](C)CN([C@H](C)CO)C(=O)c2cc(NS(=O)(=O)c3cccs3)ccc2O1	109*
COC(=O)c1cc(NC(=O)CN(c2ccccc2F)S(C)(=O)=O)ccc1Cl	0
Cc1cc(Cl)c(C(N)=O)c(C)n1	16
Cc1ccc2c(c1)c1nc3ccccc3nc1n2CC(=O)OCc1ccccc1	-3
C[C@H](CO)N1C[C@H](C)[C@H](CN(C)CC2CCCCC2)Oc2ccc(NC(=O)C3CCCCC3)cc2CC1=O	6
Cc1ccc(CN2C(=O)CSc3ccc(NC(=O)Nc4cccc5ccccc45)cc32)cc1	-9
C[C@H]1CN([C@@H](C)CO)C(=O)c2cc(NC(=O)Nc3ccccc3)ccc2O[C@H]1CN(C)C(=O)Nc1ccc2c(c1)OCO2	26
C[C@@H]1CN([C@@H](C)CO)C(=O)Cc2cc(NC(=O)NC3CCCCC3)ccc2O[C@@H]1CN(C)C(=O)Nc1ccc(F)cc1	-4
C[C@@H]1CCCCO[C@H](CN(C)S(=O)(=O)c2ccccc2)[C@@H](C)CN([C@H](C)CO)C(=O)c2cc(NC(=O)c3ccccc3)ccc2O1	19
Cc1noc(C)c1S(=O)(=O)Nc1cccc2c1O[C@H](CN(C)S(=O)(=O)c1ccc(Cl)cc1)[C@H](C)CN([C@@H](C)CO)C2=O	103*
Cc1ccc(C(=O)NC(=S)NCc2ccco2)cc1[N+](=O)[O-]	-5
COc1ccc(NC(=O)Nc2cccc3c2O[C@@H](CN(C)Cc2ccc(C(F)(F)F)cc2)[C@H](C)CN([C@@H](C)CO)C3=O)cc1	26
CC(C)C(=O)Nc1ccc(-c2nc3cccnc3s2)cc1	8
C[C@@H]1CN([C@@H](C)CO)C(=O)CCCn2nncc2CO[C@@H]1CN(C)C(=O)Nc1ccc(N2CCCCC2)cc1	83*
CC(C)NC(=O)Nc1cccc2c1O[C@H](CN(C)S(=O)(=O)c1ccc(F)cc1)[C@H](C)CN([C@@H](C)CO)C2=O	0
C[C@H](CO)N1C[C@H](C)[C@@H](CN(C)C(=O)Nc2ccc3c(c2)OCO3)Oc2ccc(NC(=O)Nc3ccc(F)cc3)cc2C1=O	-8
C[C@H](CO)N1C[C@H](C)[C@H](CN(C)C(=O)Nc2ccc(C(F)(F)F)cc2)Oc2ccc(NC(=O)Nc3ccc(C(F)(F)F)cc3)cc2CC1=O	14
C[C@H]1CN([C@@H](C)CO)C(=O)Cc2cc(N(C)C)ccc2O[C@H]1CN(C)C(=O)Nc1ccc(F)cc1	0
CCOc1ccc(NC(=O)CC2NC3CCCCC3NC2=O)cc1 (stereo unspecified)	0
COc1cc(-c2nnc(SCC(=O)c3cccc([N+](=O)[O-])c3)n2-c2ccccc2)cc(OC)c1OC	95*
COc1ccc([Si](C)(C)[C@@H]2[C@@H](CCn3cc(CCO)nn3)O[C@]3(C(=O)N(C)c4ccccc43)[C@H]2C)cc1	20
COc1ccc(OC)c(C(C)NC(=O)Nc2cccc([N+](=O)[O-])c2)c1 (stereo unspecified)	2
